Values joined by “and” are separate entries in the source; they are usually repeats but may differ in a detail not shown here. Equal entries are not always repeated. Records with an inconclusive call do not appear. A call without a number means that no potency is given here. Where a structure was tested more than once in an assay, its records may differ in their call. Active and inactive are the calls of the source. Unless noted, calls follow the shape of the dose curve; as a rule, active = well fitted inhibition curve with a large enough effect in the repeat runs; inconclusive = weak or mixed curves; inactive = no such curve, though single readings can be large or run the other way.

One assay in a line: qHTS assay to identify small molecule agonists of the hypoxia (HIF-1) signaling pathway (AID 1224846; active = well fitted activation curve with a large enough effect in the signal ratio in the repeat runs, not every such curve was filed as active; the % refers to the signal ratio). The settings on record: HRE-bla ME-180 cells, beta-lactamase ratio, 17 h; series mostly up to 76.8 µM. The essentials: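 Compounds added to ME-180 cells carrying hypoxia-response-element beta-lactamase reporter (0.5% dialyzed FBS, 5 h preplating), 17 h at 37C; agonist activity detected by CCF4-AM B/G FRET read-out.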
In general terms: Quantitative high-throughput screening tests each substance at several concentrations.
As for `OC[C@H]1O[C@@H]2O[C@H]3[C@H](O)[C@@H](O)[C@@H](O[C@H]4[C@H](O)[C@@H](O)[C@@H](O[C@H]5[C@H](O)[C@@H](O)[C@@H](O[C@H]6[C@H](O)[C@@H](O)[C@@H](O[C@H]7[C@H](O)[C@@H](O)[C@@H](O[C@H]8[C@H](O)[C@@H](O)[C@@H](O[C@H]1[C@H](O)[C@H]2O)O[C@@H]8CO)O[C@@H]7CO)O[C@@H]6CO)O[C@@H]5CO)O[C@@H]4CO)O[C@@H]3CO`, the Potency result is “inactive”.
Take `Cc1cccc(C(=O)O)c1`: the Potency entry was “inactive”.
On the same count and under the same terms, next, `O=[N+]([O-])c1ccc2c(c1)Cc1ccccc1-2`: “inactive”; `CCCCC/C=C/C=C/C=O`: “inactive”.
Same read-out and setting: next, `Brc1cc(Oc2cc(Br)c(Br)c(Br)c2Br)c(Br)c(Br)c1Br`: “inactive”.
For `CCCCOCCOCCOCCO`, the Potency result is “inactive”.
On the same count and under the same terms, the entry for `CCCCC(CC)COP(=O)(OCC(CC)CCCC)OCC(CC)CCCC` (centres undefined) is “inactive”.
On the same count and under the same terms, the entry for `CC(C)OB(OC(C)C)OC(C)C` is “inactive”; for `Clc1nc(Cl)c(Cl)c(Cl)c1Cl` it is “inactive”.
The same measure, in the same setting: next, `CCCC(=O)O`: “inactive”; `c1cc(-c2ccncc2)ccn1`: “inactive”; `C=C(C)C(=O)OCCOC(=O)C(=C)C`: “inactive”.
As for `O=C(c1ccccc1)c1ccccc1O`, the Potency result is “inactive”.
Still for that read-out and setting: the entry for `Cc1ccc(C)c(O)c1C` is “inactive”.
Same read-out and setting: the entry for `CC(C)Oc1ccc2c(=O)c(-c3ccccc3)coc2c1` is “inactive”.
Still for that read-out and setting: next, `O=C(/C=C/c1ccccc1)OCc1ccccc1`: “inactive”.

A further assay can be described thus: qHTS assay to identify small molecule agonists of H2AX - cell viability counter screen (AID 1224847; calls by dose curve; also: nearly all actives have a fitted effect of over 30% in size; also: potency is read from the fitted curve at half-maximal effect). The settings on record: CHO-K1 viability, CellTiter-Glo luminescence, 3 h; series mostly up to 154 µM. Summed up:
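Compounds tested at 15 concentrations were incubated 3 hr at 37C with wild-type CHO-K1 cells; cellular ATP-based luminescence (CellTiter-Glo) indicated viability.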
As for `CCCCC/C=C/C=C/C=O`, the Potency result is “inactive”.
On the same count and under the same terms, next, `O=c1oc(=O)c2cc3c(=O)oc(=O)c3cc12`: “inactive”; `Cc1c(OCC(F)(F)F)ccnc1CS(=O)c1nc2ccccc2[nH]1` (centres undefined): “inactive”; `CCC(C)c1ccccc1O` (centres undefined): “inactive”.
Turning to `Nc1ncn([C@@H]2O[C@H](CO)[C@@H](O)[C@H]2O)c(=O)n1`, the Potency entry is “inactive”.
On the same count and under the same terms, the figure for `CC(C)OC(=O)C(C)(C)Oc1ccc(C(=O)c2ccc(Cl)cc2)cc1` is 50.5 µM (active); for `Brc1cc(Oc2cc(Br)c(Br)c(Br)c2Br)c(Br)c(Br)c1Br` it is “inactive”.
For the compound `CCCCOCCOCCOCCO`, the Potency result is “inactive”.
The same measure, in the same setting: next, `CCCCC(CC)COP(=O)(OCC(CC)CCCC)OCC(CC)CCCC` (centres undefined): “inactive”; `CCOC(=O)C(C#N)=C(c1ccccc1)c1ccccc1`: “inactive”; `CC(C(=O)O)c1cccc(C(=O)c2ccccc2)c1` (centres undefined): “inactive”.
Still for that read-out and setting: next, `CCC(C)CO` (centres undefined): “inactive”; `Clc1nc(Cl)c(Cl)c(Cl)c1Cl`: “inactive”; `CCCC(=O)O`: “inactive”.
On the same count and under the same terms, the entry for `c1cc(-c2ccncc2)ccn1` is “inactive”.
Regarding `CCCCC(CC)COC(=O)c1ccc(N(C)C)cc1` (centres undefined), the Potency result was “inactive”.
`CC1=CC2C3CC(C=C3C)C2C1` (centres undefined): the Potency entry was “inactive”.
The same measure, in the same setting: the figure for `COC(=O)C1=C(C)NC(C)=C(C(=O)OCCN(C)Cc2ccccc2)C1c1cccc([N+](=O)[O-])c1` (centres undefined) is 44.7 µM (active) and 49.2 µM (active); for `CC(=O)Oc1ccccc1C(=O)Nc1ncc([N+](=O)[O-])s1` it is 9.16 µM (active) and 24.7 µM (active).
For the compound `CCCCc1oc2ccccc2c1C(=O)c1cc(I)c(OCCN(CC)CC)c(I)c1`, the Potency is 80.7 µM (active) and 43.8 µM (active).
`Cc1ccc(C)c(O)c1C`: the Potency entry was “inactive”.
Take `CC(C)Oc1ccc2c(=O)c(-c3ccccc3)coc2c1`: the Potency entry is “inactive”.
Same read-out and setting: the entry for `Cn1cnc([N+](=O)[O-])c1Sc1ncnc2nc[nH]c12` is “inactive”.
Consider `O=C(/C=C/c1ccccc1)OCc1ccccc1`, for which the Potency result is “inactive”.

A further assay is described as follows: qHTS assay to identify small molecule antagonists of the estrogen related receptor (ERR) signaling pathway from Tox21 library (AID 1224848). Also: nearly all actives have a fitted effect of over 50% in size. Also: potency is read from the fitted curve at half-maximal effect. To be noted: ERR reporter cell line, luciferase antagonist mode, 18 h; series mostly up to 92.4 µM. The essentials:
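First, 2,000 ERR cells per well were plated and held 6 h at 37 C/5% CO2. Next, compounds in DMSO were pinned in and left 18 h at 37 C. Finally, ONE-Glo was added and luminescence read after 30 min at room temperature.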
As for `CCCCC(CC)COCC1CO1` (centres undefined), the Potency result is “inactive”.
Regarding `Cc1cccc(C(=O)O)c1`, the Potency result is “inactive”.
With `O=[N+]([O-])c1ccc2c(c1)Cc1ccccc1-2`, the Potency entry was “inactive”.
Still for that read-out and setting: next, `CCCCC/C=C/C=C/C=O`: “inactive and 54.5 µM (active)”; `O=c1oc(=O)c2cc3c(=O)oc(=O)c3cc12`: “inactive”; `Cc1c(OCC(F)(F)F)ccnc1CS(=O)c1nc2ccccc2[nH]1` (centres undefined): “inactive”.
On the same count and under the same terms, next, `CCC(C)c1ccccc1O` (centres undefined): “inactive”; `Nc1ncn([C@@H]2O[C@H](CO)[C@@H](O)[C@H]2O)c(=O)n1`: 864 nM (active) and 1.19 µM (active); `Cc1ccc2c(n1)Oc1ccc(C(C)C(=O)OCC(=O)N(C)C)cc1C2` (centres undefined): “inactive”.
Regarding `CCCCOCCOCCOCCO`, the Potency entry is “inactive”.
On to `CCOC(=O)C(C#N)=C(c1ccccc1)c1ccccc1`, for which the Potency was 48.6 µM (active).
`CC(C(=O)O)c1cccc(C(=O)c2ccccc2)c1` (centres undefined): the Potency entry is “inactive”.
On the same count and under the same terms, the entry for `CCC(C)CO` (centres undefined) is “inactive”; for `O=C1OC2(c3cc(Br)c(O)c(Br)c3Oc3c2cc(Br)c(O)c3Br)c2c(Cl)c(Cl)c(Cl)c(Cl)c21` it is “inactive”.
Same read-out and setting: next, `CC(CCC(=O)O)(c1ccc(O)cc1)c1ccc(O)cc1`: “inactive”; `C[C@]12CC[C@H]3[C@@H](CCC4=CC(=O)CC[C@@]43C)[C@@H]1CC[C@@H]2C(=O)CO`: 27.3 µM (active) and 26.6 µM (active).
On the same count and under the same terms, the entry for `Nc1ncnc2nc[nH]c12` is “inactive”; for `CC(C)OB(OC(C)C)OC(C)C` it is “inactive”.
With `C#C[C@]1(O)CC[C@H]2[C@@H]3CCc4cc(OC)ccc4[C@H]3CC[C@@]21C`, the Potency result is “inactive”.
Consider `Clc1nc(Cl)c(Cl)c(Cl)c1Cl`, for which the Potency result is “inactive”.
Still for that read-out and setting: next, `CCCC(=O)O`: “inactive”.
As to `C=C(C)C(=O)OCCOC(=O)C(=C)C`, the Potency entry was “inactive”.
Same read-out and setting: next, `O=C(c1ccccc1)c1ccccc1O`: “inactive”; `CC1=CC2C3CC(C=C3C)C2C1` (centres undefined): “inactive”.
The same measure, in the same setting: next, `c1ccc2cc(Nc3ccc(Nc4ccc5ccccc5c4)cc3)ccc2c1`: “inactive”; `CCCCc1oc2ccccc2c1C(=O)c1cc(I)c(OCCN(CC)CC)c(I)c1`: 48.9 µM (active) and 29.8 µM (active); `CC(C)Oc1ccc2c(=O)c(-c3ccccc3)coc2c1`: “inactive”.
Take `Cn1cnc([N+](=O)[O-])c1Sc1ncnc2nc[nH]c12`: the Potency result is “inactive”.
Consider `O=C(/C=C/c1ccccc1)OCc1ccccc1`, for which the Potency entry is “inactive”.

The values above are taken from PubChem BioAssay (Tox21).
